PubChem BioAssay AID651658 (Broad Institute, 2012)
About 5,100 (1.5%) of roughly 340,000 compounds were called active. The list comes from a sample in which actives are over-represented; it also holds similar structures and randomly drawn compounds. A number with no mark means an inactive call.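 The calls were made as follows: active = mean Tm shift, scaled 0 neutral to 100 positive control, at about 1.3% or above, every replicate too (limit read from the data); inconclusive = no clear call, values can overlap the other calls; inactive = the rest.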

What follows are compounds tested against Fibroblast growth factor 22 (Homo sapiens) (UniProt Q9HCT0) (assay: FGF22 ligand-induced thermal stabilization – biophysical, thermal shift, single point, FGF22 synaptogenesis inhibitor project, primary screen (AID 651658)). Conditions: recombinant FGF22 thermal shift, SYPRO orange fluorescence; at 9.99 µM; stronger effect = higher value; percent of sucrose octasulfate shift, DMSO zero.
Sequence of Fibroblast growth factor 22 (Homo sapiens) (Q9HCT0 whole entry, looked up): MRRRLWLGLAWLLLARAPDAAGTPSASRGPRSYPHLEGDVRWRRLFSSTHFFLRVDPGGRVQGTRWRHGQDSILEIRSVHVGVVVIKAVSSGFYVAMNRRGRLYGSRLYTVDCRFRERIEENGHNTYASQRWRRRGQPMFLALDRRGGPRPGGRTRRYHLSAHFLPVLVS
`CC(C)NC(=O)N1[C@H](CNC(=O)CN(C)C)[C@@H](c2ccccc2)[C@@H]1CO` was tested, and the activity (Tm shift, normalised) was -0.154%.
`O=C(Nc1cccc2ccccc12)c1[nH]c(-c2ccccc2)c2c1C(=O)N(C1CC1)C2=O` showed an activity (Tm shift, normalised) of -0.298%.
For `CCN(CC)S(=O)(=O)c1ccc(Cl)c(C(=O)NCCN2CCOCC2)c1`, the activity (Tm shift, normalised) was -0.116%.
In the case of `O=[N+]([O-])c1ccc2oc(-c3cccc(O)c3)nc2c1`, the activity (Tm shift, normalised) was 43.2% (active).
`NC(=O)Nc1ccc(C(=O)OCC(=O)NC2CCCc3ccccc32)cc1` (stereo not drawn) was tested, and the activity (Tm shift, normalised) was 43% (active).
With `CC1CCCN(CC(O)COc2ccc3c(c2)OCO3)C1` (stereo not drawn) the activity (Tm shift, normalised) was 0.154%.
For `O=C(c1cccnc1)N1CCCCN2[C@@H](CO)[C@H](c3ccc(C#Cc4ccccc4)cc3)[C@@H]2C1`, the activity (Tm shift, normalised) was -0.469%.
Compound `CC(CC(=O)O)CC(=O)NNC(=O)c1cccc(Br)c1` (stereo not drawn) has an activity (Tm shift, normalised) of -0.089%.
`Cc1ccc(S(=O)(=O)NCCC(=O)NCc2ccc(Cl)cc2)cc1C` gave an activity (Tm shift, normalised) of -0.011%.
`Cc1ccc(NC(=O)Cn2cnc3c(OCc4ccccc4)ncnc32)cc1C` showed an activity (Tm shift, normalised) of 0.021%.
`COC(=O)[C@]1(C)N[C@H](CN(C)C(=O)c2ccc(C(C)(C)C)cc2)[C@@H]2C(=O)N(C)C(=O)[C@@H]21` showed an activity (Tm shift, normalised) of 0.232%.
`CC(C)NC(=S)N1CCN(S(C)(=O)=O)CC1` was tested, and the activity (Tm shift, normalised) was -0.113%.
`CNC[C@H]1Oc2ccc(NC(=O)C3CCCCC3)cc2C(=O)N([C@H](C)CO)C[C@@H]1C` showed an activity (Tm shift, normalised) of -0.27%.
For `O=C(NCCc1ccc(F)cc1)c1n[nH]c2ccccc12`, the activity (Tm shift, normalised) was 43.3% (active).
In the case of `CCCNS(=O)(=O)c1ccc(CCC(=O)N2CCCC2)cc1`, the activity (Tm shift, normalised) was 43% (active).
For `CCCNC(=O)C[C@@H]1CC[C@@H]2[C@H](COc3ccc(NC(=O)c4cc(F)cc(F)c4)cc3C(=O)N2C)O1`, the activity (Tm shift, normalised) was 0.224%.
Work on `O=C(Nc1ccc(F)cc1)N1C[C@@H]2[C@H](c3ccccc31)[C@H](CO)N2Cc1ccccc1` yielded an activity (Tm shift, normalised) of -0.206%.
With `O=C(C[C@H]1C[C@H]2c3cc(NC(=O)Nc4ccc(C(F)(F)F)cc4)ccc3O[C@H]2[C@@H](CO)O1)NCCc1ccccc1` the activity (Tm shift, normalised) was 0.15%.
`COc1ccccc1C(=O)Nn1cnnc1` showed an activity (Tm shift, normalised) of 0.115%.
In the case of `Cc1noc(C)c1NC(=O)N(C)C[C@H]1OCCCC[C@@H](C)Oc2ccc(NC(=O)NC(C)C)cc2C(=O)N([C@H](C)CO)C[C@@H]1C`, the activity (Tm shift, normalised) was 0.234%.
`CNC(=O)C[C@H]1C(=O)N(c2ccc(OC)cc2)C[C@@H]1Cc1ccccc1` was tested, and the activity (Tm shift, normalised) was 43.3% (active).
Work on `C[C@@H]1CN([C@H](C)CO)C(=O)c2cc(NC(=O)Cc3ccccc3)ccc2O[C@@H](C)CCCCO[C@@H]1CN(C)Cc1ccncc1` yielded an activity (Tm shift, normalised) of -0.393%.
With `Cc1ccccc1-c1cnc2c(c1)C(=O)N([C@H](C)CO)C[C@@H](C)[C@H](CN(C)C(=O)c1cccnc1)O2` the activity (Tm shift, normalised) was 0.163%.
`O=C(NNC(=O)c1ccc(Cl)cc1Cl)c1cccs1` was tested, and the activity (Tm shift, normalised) was 43.3% (active).
`CCC1(C)COC(c2ccc(OC)c(OC)c2)OC1` (stereo not drawn) showed an activity (Tm shift, normalised) of -0.154%.
With `NC(c1ccccc1)c1csc(NC(=O)Nc2cccc(C(F)(F)F)c2)n1` (stereo not drawn) the activity (Tm shift, normalised) was -0.154%.
For `O=C(COC(=O)Cn1cnc2ccccc21)Nc1cccc2c1C(=O)c1ccccc1C2=O`, the activity (Tm shift, normalised) was 0.059%.
`Cc1cc(C)c(-c2c(O)c3ccccc3n(C)c2=O)c(C)c1` showed an activity (Tm shift, normalised) of -0.131%.
`CO[C@H]1CN(C)C(=O)c2cc(NC(=O)Nc3ccccc3F)ccc2OC[C@H](C)N(C)C[C@H]1C` was tested, and the activity (Tm shift, normalised) was -0.052%.
In the case of `O=C(Nc1ccccc1F)N1C[C@H]2[C@@H](c3ccccc31)[C@@H](CO)N2C(=O)Cc1cccnc1`, the activity (Tm shift, normalised) was 0.459%.
In the case of `COC(=O)Cc1nc2c(N)nc(N)nc2[nH]c1=O`, the activity (Tm shift, normalised) was 44% (active).
`NS(=O)(=O)c1ccccc1NC(=O)c1c(O)c2ccccc2[nH]c1=O` showed an activity (Tm shift, normalised) of 0.089%.
Compound `O=C(Cc1ccc(Cl)cc1)NC1CCS(=O)(=O)C1` (stereo not drawn) has an activity (Tm shift, normalised) of -0.305%.
In the case of `CO[C@@H]1CN(C)C(=O)c2ccc(NC(=O)Nc3ccccc3)cc2OC[C@@H](C)N(C(=O)CN(C)C)C[C@H]1C`, the activity (Tm shift, normalised) was -0.352%.
Work on `O=C(CN(CC1CCCO1)C(=O)CNS(=O)(=O)c1ccc(Cl)cc1)NCc1ccccc1` (stereo not drawn) yielded an activity (Tm shift, normalised) of -0.087%.
With `COC(=O)c1cc(C(=O)N(Cc2ccccc2)c2ccccn2)cc([N+](=O)[O-])c1` the activity (Tm shift, normalised) was 0.167%.
`O=C(COC(=O)c1ccc(O)cc1O)c1ccc2c(c1)OCCO2` was tested, and the activity (Tm shift, normalised) was 0.444%.
`O=C(Cn1c(N2CCN(C/C=C/c3ccccc3)CC2)nc2ccccc21)c1ccccc1` was tested, and the activity (Tm shift, normalised) was 44% (active).
`C[C@H]1CN([C@@H](C)CO)C(=O)Cc2cc(NC(=O)Cc3cn(C)c4ccccc34)ccc2O[C@H]1CN(C)Cc1ccccc1` gave an activity (Tm shift, normalised) of 1.01%.
With `O=C(C1CCCC1)N1[C@H](CO)[C@@H]2c3ccccc3N(S(=O)(=O)c3ccccc3)C[C@@H]21` the activity (Tm shift, normalised) was 0.581%.
In the case of `CCC(=O)N1C[C@@H](C)[C@@H](OC)CN(C)C(=O)c2ccc(NC(=O)C3CCCCC3)cc2OC[C@H]1C`, the activity (Tm shift, normalised) was 0.107%.
`C[C@H](CO)N1C[C@H](C)[C@H](CN(C)Cc2ccc(C(=O)Nc3ccccc3N)cc2)Oc2c(NC(=O)Nc3ccccc3)cccc2C1=O` showed an activity (Tm shift, normalised) of -0.326%.
Work on `O=C(Nc1ccccc1Cl)NC1(C(=O)N2CCOCC2)CCCCC1` yielded an activity (Tm shift, normalised) of -0.339%.
`CC(C)CC(=O)Nc1ccc(Cc2ccncc2)cc1` showed an activity (Tm shift, normalised) of -0.02%.
Compound `COc1ccccc1CNC(=O)COc1ccc(C)nc1[N+](=O)[O-]` has an activity (Tm shift, normalised) of 0.224%.
For `O=C(N/C(=C\c1ccc(F)cc1)C(=O)N1CCCCCC1)c1ccccc1`, the activity (Tm shift, normalised) was -0.445%.
In the case of `Fc1ccc(/C=N/n2c(COc3ccccc3)n[nH]c2=S)cc1`, the activity (Tm shift, normalised) was 0.702%.
`CC(C)NC(=O)N[C@@H]1CC[C@@H](CCNS(=O)(=O)Cc2ccccc2)O[C@@H]1CO` gave an activity (Tm shift, normalised) of -0.299%.
